# Reference: PubChem BioAssay AID2550 (Johns Hopkins Ion Channel Center, 2010)
# Screen size: about 310,000 compounds; about 380 (0.12%) were called active.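 Rule for the calls: active = B-score of the integrated fluorescence ratio above library mean plus 3 SD, and starting fluorescence ratio within library mean plus 5 SD; inactive = the rest.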 The full list was thinned out, with actives kept by preference.
# Target: Short transient receptor potential channel 6 (Mus musculus) (UniProt Q61143)
# Assay: small molecules opening TRPC6 cation channel – cell-based, HEK293, membrane potential dye, primary screen (AID 2550);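 note: higher score means more depolarization so channel activation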
# Settings: HEK293-TRPC6 membrane potential dye fluorescence, at 10 µM; stronger effect = higher value
# Short transient receptor potential channel 6 (Mus musculus), sequence (Q61143 whole entry, looked up): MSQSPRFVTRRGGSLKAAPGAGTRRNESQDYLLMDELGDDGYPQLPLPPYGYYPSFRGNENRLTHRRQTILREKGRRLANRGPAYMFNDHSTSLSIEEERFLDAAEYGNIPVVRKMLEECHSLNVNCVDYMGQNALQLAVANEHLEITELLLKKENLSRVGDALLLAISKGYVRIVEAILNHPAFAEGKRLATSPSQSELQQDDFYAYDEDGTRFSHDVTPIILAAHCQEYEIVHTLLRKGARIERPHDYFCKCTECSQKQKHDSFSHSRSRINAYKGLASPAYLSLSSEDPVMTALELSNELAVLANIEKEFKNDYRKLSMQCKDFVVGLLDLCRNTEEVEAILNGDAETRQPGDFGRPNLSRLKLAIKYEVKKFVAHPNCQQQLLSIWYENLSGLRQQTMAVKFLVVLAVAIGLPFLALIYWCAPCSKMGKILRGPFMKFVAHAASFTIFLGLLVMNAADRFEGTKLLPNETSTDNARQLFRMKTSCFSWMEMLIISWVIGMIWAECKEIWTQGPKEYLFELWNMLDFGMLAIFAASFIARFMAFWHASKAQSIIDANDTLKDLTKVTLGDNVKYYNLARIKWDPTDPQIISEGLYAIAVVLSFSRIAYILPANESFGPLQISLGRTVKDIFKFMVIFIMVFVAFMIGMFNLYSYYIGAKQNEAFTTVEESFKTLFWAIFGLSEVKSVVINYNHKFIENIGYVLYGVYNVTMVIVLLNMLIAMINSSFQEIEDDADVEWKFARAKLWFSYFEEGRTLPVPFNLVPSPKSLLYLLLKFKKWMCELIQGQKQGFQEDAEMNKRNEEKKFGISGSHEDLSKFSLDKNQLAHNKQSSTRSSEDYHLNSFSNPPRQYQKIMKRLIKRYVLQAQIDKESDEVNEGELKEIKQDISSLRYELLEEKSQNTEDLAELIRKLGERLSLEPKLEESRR
row,SMILES,B-score
1,Cc1ccccc1-n1nnnc1SCCCC(=O)c1ccc(F)cc1,inactive
2,Cc1cc(Nc2ccc(C(=O)N3CCCCC3)cc2)c2cccc(C)c2n1,inactive
3,Cc1cc2c(cc1C)[n+](C)cn2CC(O)COCC1CC=CCC1 (configuration not stated),inactive
4,CNc1nc(Nc2ccc(C)c(Cl)c2)nc(N)c1[N+](=O)[O-],inactive
5,COc1ccccc1CN1CCN(C(c2ccccc2)c2ccccc2)CC1,inactive
6,Cn1c(SCC(=O)Nc2ccc(Cl)cc2)nc(O)cc1=O,inactive
7,CN1CCN(/N=C/c2ccc(-c3ccc([N+](=O)[O-])cc3)o2)CC1,16.2 (active)
8,CC1=C(N2CCN(c3ncccn3)CC2)CCC1=O,inactive
9,CCOCCCN1C(=O)C2C(C(=O)Nc3ccc(OCC)cc3)C3C=CC2(O3)C1C(=O)NC1CCCCC1 (configuration not stated),inactive
10,O=C(NC1CCCCC1)C1CC(=O)N(CCc2ccccc2)C1 (configuration not stated),inactive
11,O=C(NCCNc1ccccc1[N+](=O)[O-])c1ccccc1F,inactive
12,CN(c1ccccc1)c1ccc(/C=c2\s/c(=C(/C#N)C(=O)C(C)(C)C)n(Cc3ccco3)c2=O)cc1,33.3 (active)
13,O=S(=O)(NC(=S)Nc1ccccc1)c1ccc(F)cc1,inactive
14,COc1ccc2oc(C(=O)NCC(Cc3ccccc3)N(C)C)c(C)c2c1 (configuration not stated),inactive
15,CN(C)c1ccnc2sc(C(=O)c3ccccc3)c(N)c12,inactive
16,O=[N+]([O-])c1cc(Cl)cc(/C=N/NC(=S)Nc2cc(S(=O)(=O)N3CCOCC3)ccc2Cl)c1O,inactive
17,Cc1cc(N2CCN(c3ccc(F)cc3)CC2)n2ncnc2n1,inactive
18,CC(=O)c1c(C)[nH]c(C(=O)N2CCN(S(=O)(=O)c3ccc(F)c(F)c3)CC2)c1C,inactive
19,O=C(CN1C(=O)NC2(CCCCC2)C1=O)NCCc1c[nH]c2ccccc12,inactive
20,CCO/C=C1\C(=O)N(c2ccc(OCC)cc2)C(=O)c2ccccc21,inactive
21,CCOC(=O)CSC1=N/C(=C/c2ccc(-n3cncn3)cc2)C(=O)N1C(C)=O,inactive
22,CCC(=O)c1ccc(OCC(=O)OCC(=O)NC2CCCCCC2)cc1,inactive
23,COc1ccc2[nH]c(=O)c(CNc3ccc(C)c(C)c3)cc2c1,inactive

row,SMILES,B-score
1,O=C(NNc1ccccc1Cl)C(O)(c1cccc(C(F)(F)F)c1)c1cccc(C(F)(F)F)c1,inactive
2,COC(=O)c1ccc(NC(=O)CSc2nnc(C3CC3)n2C)cc1,inactive
3,CC(=O)N(Cc1cccs1)C1CCOC(C)(C)C1 (configuration not stated),inactive
4,CC(C)NC(=O)c1ccc(Sc2ccccc2)c([N+](=O)[O-])c1,inactive
5,CC(C)(C)n1nnnc1C(c1ccc2ncccc2c1)N1CCSCC1 (configuration not stated),12.7 (active)
6,COc1ccc(NC(=O)c2oc3ccc(S(=O)(=O)N4CCOCC4)cc3c2C)cc1,inactive
7,CCc1ccccc1OCC(=O)Nc1ccc2c(c1)OCCO2,inactive
8,CCN(CC(=O)NCc1ccc(Cl)cc1)C(=O)CSc1ccccc1,inactive
9,Cc1cc(/C=N/n2cnnc2)c(C)n1-c1ccc2ncccc2c1,inactive
10,O=[N+]([O-])c1cccc(/C=N/Nc2ncc(Br)cn2)c1,inactive
11,O=C(Nc1ccccc1Cl)c1ccccc1S(=O)(=O)c1ccccc1[N+](=O)[O-],inactive
12,CCCN(CCC)c1nc2c(C)cccn2c(=O)c1/C=C1/SC(=S)N(Cc2ccco2)C1=O,inactive
13,O=S(=O)(c1cccc2nonc12)N1CCN(c2cccc(Cl)c2)CC1,inactive
14,Cc1nn(-c2ccccc2)c2sc(C(=O)N(Cc3ccco3)C(C)C(=O)NC(C)(C)C)cc12 (configuration not stated),inactive
15,O=C1NC(=O)C(c2ccc(Cl)cc2)N1 (configuration not stated),inactive
16,Cc1ccc(NC(=O)C2CCN(S(=O)(=O)c3ccc4c(c3)NC(=O)CO4)CC2)cc1C,inactive
17,CCOc1ccc(S(=O)(=O)N2CCC(C(=O)NCc3ccccn3)CC2)cc1Cl,inactive
18,Cc1sc(NC(=O)C2C3CCC(O3)C2C(=O)O)c(C(=O)OC(C)C)c1-c1ccc(Cl)cc1 (configuration not stated),inactive
19,CCCCc1c(O)nc2n(c1=O)CCS2,inactive
20,COC(=O)c1ccc(NC(=O)CSc2nnc(-c3ccncc3)n2C)cc1,12.9 (active)
21,Cc1cc(C)cc(C(=O)N(CCc2ccccc2)C2=CC3CCC(C2)N3C)c1 (configuration not stated),inactive
22,CC(=O)Nc1ccc(NC(=O)COc2ccc(S(=O)(=O)NC(C)c3ccccc3)cc2)cc1 (configuration not stated),inactive
23,Cc1ccc(-c2ccc(/C=N/NC(=O)CN3CCOCC3)o2)cc1[N+](=O)[O-],inactive

row,SMILES,B-score
1,CCOc1ccc(S(=O)(=O)N2CCCCCC2)c2ccccc12,inactive
2,CCC1OC(c2ccc([N+](=O)[O-])cc2)=Nc2ccccc21 (configuration not stated),inactive
3,O=C(CCN1C(=O)C2CCCCC2C1=O)Nc1ccc(OC(F)F)cc1 (configuration not stated),inactive
4,CCOC(=O)N1CCC(O)(c2cc(C)c(C)cc2C)CC1,inactive
5,CCO[C@@H]1OC(C(=O)NC2CC2)=C[C@H](C)[C@H]1CCCO,inactive
6,Cc1ccc(S(=O)(=O)/N=C(\CN2CCOCC2)N2CCOCC2)cc1,inactive
7,CC1CCCCC1NC(=O)CSc1nnc(-c2ccncc2)n1CCCN(C)C (configuration not stated),inactive
8,CCn1cc(C(=O)N2CC=C(c3ccccc3)CC2)c(=O)c2ccc(C)nc21,inactive
9,O=C1/C(=C\c2ccsc2)NC(=S)N1c1ccccc1,inactive
10,CCCN(CCc1ccccc1)C1CCc2c(O)cccc2C1 (configuration not stated),16.8 (active)
11,CCOC(=O)/C(N=Nc1cc(C(=O)O)cc(C(=O)O)c1)=C(\O)CCl,inactive
12,Cc1nnc(NC(=O)Cn2c(=O)sc3ccccc32)s1,inactive
13,CCOC(=O)Cn1c(=O)oc2cc(S(=O)(=O)N(C)Cc3ccco3)ccc21,inactive
14,CCOc1ccc(CN(C)C(=O)c2ccc(=O)[nH]c2)cc1,inactive
15,CCC(C(=O)OCC(=O)Nc1ccccc1-c1ccccc1)c1ccccc1 (configuration not stated),inactive
16,CN1CCN(/N=C/c2ccc(C#N)cc2)CC1,inactive
17,CCOC(=O)/C=c1\s/c(=C\c2ccc(C#N)cc2)c(=O)n1CC(=O)Nc1cccc(C)c1C,inactive
18,CCN(CC)CCNCc1ccc(OCc2ccc(Cl)nc2)c(OC)c1,inactive
19,COc1ccc(CC(NC(C)=O)C(=O)NC2CCN(C(=O)C3CC3)CC2)cc1OC (configuration not stated),inactive
20,Cc1cc(C)nc(SC(C)C(=O)N/N=C/c2cccs2)n1 (configuration not stated),inactive
21,CCCCNC(=O)N1CCN(S(C)(=O)=O)CC1,inactive
